Experimental data taken from PubChem BioAssay AID504834 (National Center for Advancing Translational Sciences (NCATS), 2011).
Among all 320,000 compounds or so, about 22,000 (6.9%) were called active. A call without a number means that no potency is given here. Another 27% or so got no clear call; they are omitted. The sample as a whole holds a higher share of actives than the screen did. A number with no mark means an inactive call. Calls come from the whole dose curve; as a rule, active = well fitted inhibition curve with a large enough effect; inconclusive = small, poorly fitted or top-dose-only effect, or another doubt; inactive = no such curve, though single readings can be large or run the other way.

experiment: Primary qHTS for delayed death inhibitors of the malarial parasite plastid, 96 hour incubation; details: P. falciparum luciferase reporter growth; series mostly up to 28.7 µM
Text: The goal of this screen is to discover new antimalarial compounds that act by inhibiting the development of the apicoplast in the malarial parasite Plasmodium falciparum. The biochemical processes that make this organelle essential for erythrocytic stage parasites are not well understood. However, antibiotics such as azithromycin and tetracycline, which target the apicoplast translational machinery, have a potent antimalarial effect.
We have developed a cell-based assay that measures parasite growth based on the expression of an integrated copy of a firefly luciferase reporter. To detect small molecules that cause this "delayed death" phenotype, erythrocytes infected with the luciferase-expressing parasites were incubated with compounds for either one or two generations, corresponding to 48 and 96 hours, respectively. Compounds that inhibit parasite growth in the second generation, but not the first, should be enriched in antimalarials that target the apicoplast. Growth inhibition is detected by a decrease in luciferase activity.
Assay Provider: David Fidock and Eric Ekland, Columbia University
Keywords: NIH Roadmap, MLPCN, MLI, MLSMR, qHTS, NCGC, qHTS, malaria, luciferase, viability
Four microliters of infected erythrocytes (2% hematocrit, 0.05% parasitemia final concentration) in culture medium were dispensed and the plates incubated for 96 hours at 37 C in 5% CO2. Two microliters of luciferase detection reagent was added and luminescence was detected by a ViewLux (PerkinElmer) reader.
Potency is the fitted concentration of half-maximal effect.

Compound	Potency	activity change, negative = inhibition
CCOC(=O)C1CCN(C(=O)Nc2ccc(Cl)cc2)CC1	inactive	
CCN(CC)C(=O)CC(c1ccc2c(c1)OCO2)c1c(OC)cc(OC)c2c(-c3ccccc3)cc(=O)oc12 (configuration not stated)	11.7 µM (active)	
CCOC(=O)N1CCN(S(=O)(=O)c2ccc(-n3cnnn3)cc2)CC1	inactive	
COCCn1c(CN2CCC(Cc3ccccc3)CC2)nc2c1c(=O)n(C)c(=O)n2C	5.22 µM (active)	
Cc1nn(-c2ccccc2)c(C)c1NC(=O)CCl	3.7 µM (active)	
O=C(NC(=S)Nc1ccc(S(=O)(=O)Nc2ncccn2)cc1)c1cccc(Br)c1	inactive	
Cc1cccc(-c2c(NC(=O)c3ccco3)oc3ccc(Cl)cc3c2=O)c1	inactive	
Cc1cc(F)ccc1S(=O)(=O)Nc1ccc(C(=O)N(C)Cc2ccco2)cc1	inactive	
CCN(CC(=O)NCC(=O)Nc1cccc(C)c1C)Cc1ccccc1	inactive	
COc1ccc(S(=O)(=O)N(C)CC(=O)NCCCN2CCOCC2)cc1Cl	inactive	
CCCCC(CC)CNCc1cccn1CCN1CCOCC1 (configuration not stated)	11.7 µM (active)	
N#C/C=C/N1CCN(Cc2ccc3c(c2)OCO3)CC1	inactive	
CNC(=O)c1ccsc1NC(=O)c1ccc(S(=O)(=O)N2CCc3ccccc32)cc1	11.7 µM (active)	
COC(=O)C(C)n1cnc2c(nnn2-c2cccc(Cl)c2)c1=O (configuration not stated)	inactive	
Cc1ccc2c(c1)N(CC(=O)N1CCC(O)CC1)C(=O)CO2	inactive	
NS(=O)(=O)c1ccc(NC(=S)NC(=O)c2cccnc2)cc1	inactive	
CSc1ccccc1NC(=O)c1cc(Cl)sc1Cl	inactive	
Cn1c(=O)c2c(ncn2CCc2ccccc2)n(C)c1=O	inactive	
N#Cc1ccc(-c2nc3cc(C#N)c(C#N)cc3nc2-c2ccccc2)cc1C#N	5.22 µM (active)	
COCCOC1CCN(C(=O)c2ccc(OC)c(OC3CCN(C(C)C)CC3)c2)CC1	inactive	
CCOC(=O)c1cn(CC)c2cc(F)c(F)cc2c1=O	inactive	
O=C(C1CC1)N1N=C(c2ccc(Br)cc2)CC1(O)C(F)(F)F (configuration not stated)	inactive	
Cc1nc2ccccc2c(=O)n1NC(=O)c1ccc(Cl)c([N+](=O)[O-])c1	inactive	
COc1ccccc1C(=O)NCc1nnc(SC(C)C(=O)Nc2nccs2)n1C (configuration not stated)	inactive	
Cc1cc(C)n(-c2nc(C(F)(F)F)nc3ccccc23)n1		14% [at 5.75 µM]
CC(C)C[C@@H](COc1ccccc1)N1CCN(CC(C)C)CCC1=O	11.7 µM (active)	
Cc1nn(C)c(C)c1C(C)NC(=O)c1ccc(OC2CCN(Cc3ccccn3)CC2)cc1 (configuration not stated)	inactive	
